# FBPA coupling cs – qHTS Assay for Inhibitors of Fructose-1,6-bisphosphate Aldolase from Giardia Lamblia: Coupling assay counterscreen; coupling enzyme system counterscreen, AmpLite Red fluorescence; activity change, negative = inhibition, % at 58.2 µM, hits read low; actives 0.67% (n = 290,000); AID 2472, 2010; in the data active = activity change below about -30%
#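 Counterscreen lacking aldolase: glyceraldehyde-3-phosphate coupling-enzyme reagent preincubated 10 min at RT with compound (at 57.5 uM final), then substrate/coupling system with AmpLite Red added; fluorescence read at 525/598 nm after 20 min RT.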
# GAA spleen mod – qHTS Assay for Inhibitors and Activators of Human alpha-Glucosidase From Spleen Homogenate; actives 0.006% (n = 240,000); AID 2112, 2009; Potency, µM (series often up to 79.9 µM), for the others: top-dose activity change, negative = inhibition, actives largely listed as inhibitors; human spleen homogenate, 4-MU-alpha-glucoside fluorescence;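 also: potency is read from the fitted curve at half-maximal effect; 0% = enzyme with vehicle and -100% = no enzyme basal signal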
#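 Enzyme source: human spleen homogenate, 1 ug/well. Buffer 50 mM citric acid/K phosphate pH 5.0, 0.01% Tween-20. 4-MU-alpha-glucoside 1 mM; 37 C x 40 min; NaOH/glycine stop; fluorescence.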
# GAA glycogen mod – qHTS Assay for Inhibitors and Activators of Human alpha-Glucosidase Cleavage of Glycogen; Lysosomal alpha-glucosidase (Homo sapiens), P10253; recombinant GAA, glycogen substrate, Amplex Red glucose oxidase fluorescence; Potency, µM (series often up to 76.4 µM), without a hit: at the top dose activity change, negative = inhibition, hits mostly inhibitors; actives 0.38% (n = 300,000); AID 2100, 2009;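 also: potency is read from the fitted curve at half-maximal effect; 0% = full enzyme reaction and -100% = no-enzyme basal signal; the screen sought inhibitors and activators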
#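 Recombinant enzyme (4 nM final) with compounds titrated up to 77 uM and bovine liver glycogen (30 ug) in citrate pH 5.0, 0.01% Tween-20, 37 C 40 min. Released glucose detected by Amplex Red/glucose oxidase (Ex 573/Em 610); AC50 from Hill fits.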
# GAA inhib – qHTS Assay for Inhibitors of Human alpha-Glucosidase as a Potential Chaperone Treatment of Pompe Disease; purified human GAA, 4-MU-alpha-glucoside fluorescence; Potency, µM (highest dose often 76.9 µM), without a hit: at the highest dose activity change, negative = inhibition, hits mostly inhibitors; actives 0.005% (n = 200,000); AID 1466, 2008;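 also: potency is read from the fitted curve at half-maximal effect; plate controls were uninhibited enzyme wells for no effect and no-enzyme background for full effect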
#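 Compounds are titrated up to 77 uM against 4 nM human enzyme. Substrate 4-methylumbelliferyl-alpha-D-pyranoside (400 uM) reacts 20 min at room temperature in pH 5.0 buffer; liberated 4-methylumbelliferone is read at 440 nm.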
# B2AR arrestin – qHTS assay of beta-arrestin-biased ligands of beta2-adrenergic receptor; Potency, µM (series often up to 46.1 µM), inactives show top-dose activation, most hits filed as activators; actives 0.02% (n = 330,000); beta-arrestin recruitment to beta2AR, cell-based reporter; AID 492947, 2010;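 also: potency is read from the fitted curve at half-maximal effect; 0% = DMSO controls and full agonism = EC100 isoproterenol or metaproterenol; nearly all actives have a fitted effect of over 65% in size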
# Target sequence (P07550 whole entry, looked up): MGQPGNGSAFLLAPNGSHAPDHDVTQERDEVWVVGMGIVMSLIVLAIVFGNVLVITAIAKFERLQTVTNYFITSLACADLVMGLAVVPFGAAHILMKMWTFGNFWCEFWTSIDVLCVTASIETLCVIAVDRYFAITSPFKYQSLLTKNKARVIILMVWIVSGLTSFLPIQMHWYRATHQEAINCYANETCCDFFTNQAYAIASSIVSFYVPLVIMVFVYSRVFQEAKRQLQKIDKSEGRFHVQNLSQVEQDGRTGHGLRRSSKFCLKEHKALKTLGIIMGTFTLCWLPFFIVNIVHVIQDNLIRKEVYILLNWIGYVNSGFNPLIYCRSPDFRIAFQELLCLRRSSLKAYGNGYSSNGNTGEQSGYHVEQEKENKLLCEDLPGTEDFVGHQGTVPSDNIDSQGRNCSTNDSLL
# * marks the source's active call; other numbers are inactive results; ? = inconclusive; . = no result given; ! = not confirmed by another sample; [ ] = remark or other dose. Shown are actives, neighbours in structure and some others; about 0.85% of the full set was active somewhere. Unless noted, calls follow the shape of the dose curve; as a rule, active = well fitted curve in the direction sought with a large enough effect; inconclusive = small, poorly fitted or top-dose-only effect, or another doubt; inactive = no such curve, though single readings can be large; an effect the other way counts as inactive or inconclusive. Unless noted, % is scaled to controls: 0 for no effect and ±100 for the full control effect.
SMILES,FBPA coupling cs,GAA spleen mod,GAA glycogen mod,GAA inhib,B2AR arrestin
N#CC1=C(N)Oc2n[nH]c(-c3cccs3)c2C1c1ccco1 (stereo not drawn),-31.0*,-10.4%,?,-2.9%,-0.3%
COC(=O)CC1=C(C(=O)OC)C2(C(=O)Nc3c(C)cccc32)C(C#N)=C(N)O1 (stereo not drawn),-37.9*,2.9%,10.2%,-0.8%,0.3%
O=C1C=CC(=O)C(Cl)=C1,-22.3,-11.6%,.,.,.
CCN(CC)C(=O)C(C(=O)c1cccc([N+](=O)[O-])c1)n1cc(Cl)ccc1=O (stereo not drawn),-0.8,2.1%,-2.6%,?,0.1%
[CH3][Hg][Cl],.,8.4%,.,.,.
CN1CC[C@@]2(C)c3cc(O)ccc3N(C)C2O1 (stereo partly drawn),-71.9*,10.7%,.,.,.
O=c1cc(-c2ccc(O)c(O)c2)oc2c(C3O[C@H](CO)[C@@H](O)[C@H](O)[C@H]3O)c(O)cc(O)c12 (stereo partly drawn),-1.7,-16.1%,4.47µM*,?,-2.6%
CCCCC/C=C\C/C=C\C/C=C\C/C=C\CCCC(=O)Nc1ccc(O)cc1C,-6.6,2.9%,.,.,.
CN1C(=O)C(Cc2ccc3c(c2)OCO3)C(=O)N(C)C1=O,-7.5,-5.1%,39.8µM*,-4.0%,-0.3%
NC1CCCCC1N (stereo not drawn),-0.6,2.5%,.,.,.
CN1C(=O)C(Cc2ccsc2)C(=O)N(C)C1=O,-12.7,-0.4%,6.2%,-13.2%,-0.2%
CCCCC/C=C\C/C=C\C/C=C\C/C=C\CCCC(=O)Nc1ccc(O)cc1,-5.6,0.1%,31.6µM*,?,-0.3%
COc1cc(/C=C2\C(=O)NC(=O)N(c3ccccc3)C2=O)cc(OC)c1O,-32.9*,-5.4%,?,-5.5%,-0.7%
COc1cc2c(cc1OC)-c1c(OC)c(OC)cc3c1[C@H](C2)N(C)CC3,-33.8*,4.4%,0.6%,-14.8%,-2.0%
CCCCCCCCCC[n+]1cccc([C@@H]2CCCN2C)c1,-2.5,-7.3%,.,.,.
O=C(O)c1ccc[nH]c1=S,-23.6,-1.7%,?,.,-0.7%
CCCCc1ccc(C(=O)O)nc1,-67.4*!,-3.7%,.,.,-0.8%
CCN(CCO)c1ccc(N=Cc2c(O)n(C)c(=S)[nH]c2=O)cc1,-46.6*,-2.5%,?,.,-0.3%
CCCC/C(C)=C/[C@@H](NP(=O)(c1ccccc1)c1ccccc1)c1ccccc1,-2.0,1.6%,1.26µM*,?,-2.1%
Nc1cncc(C(=O)O)c1,-30.9*!,-4.5%,3.1%,0.9%,0.0%
NNc1n[nH]c(=S)n1N,-62.1*,-0.2%,?,.,4.0%
CCCCCCCCc1ccc(O)cc1,.,0.1%,.,.,.
O=[N+]([O-])C(Br)Br,.,3.7%,.,.,.
ON1C2CCCCC2N(O)C1c1ccccc1F (stereo not drawn),-0.4,-3.5%,8.84µM*,1.4%,-0.8%
COc1ccc2c(c1OC)CN1CCc3cc4c(cc3[C@H]1C2)OCO4,0.8,4.4%[29.1 µM],.,.,0.1%
SMILES,FBPA coupling cs,GAA spleen mod,GAA glycogen mod,GAA inhib,B2AR arrestin
CN1CC[C@@]2(C)c3cc(O)ccc3N(C)[C@@H]12,-77.9*,-5.3%,.,.,.
CN1CC(C(=O)c2ccc(Cl)cc2)C(c2ccccc2F)C1 (stereo not drawn),-1.6,1.1%,2.8%,5.8%,0.0%
N#Cc1c(Oc2cccc(OS(=O)(=O)CCCC(F)(F)F)c2)cccc1C(F)(F)F,-7.2,-1.5%,.,.,.
COc1ccc2c(c[n+](C)c3c4cc5c(cc4ccc23)OCO5)c1OC,-39.0*!,6.6%,.,.,.
CC(=O)Oc1c2c(c(CC=C(C)C)c3c1C(=O)C1=CC4CC5C(C)(C)OC(C/C=C(\C)C(=O)O)(C4=O)[C@]15O3)OC(C)(CCC=C(C)C)C=C2 (stereo partly drawn),-1.9,-9.1%,.,.,.
O[C@@H]1[C@H](O)[C@H]2[C@@H](O)CCN2C[C@@H]1O,1.8,35.5µM*,.,.,.
N#CC1=C(N)Oc2c(c(=O)sc3ccccc23)C1c1ccncc1 (stereo not drawn),2.9,-3.8%,-23.3%,-3.4%,0.0%

# Screening data: PubChem, National Center for Advancing Translational Sciences (NCATS)
